# Measurements as given in PubChem BioAssay.
# A number with no mark means an inactive call. Entries that show only a call come without a potency. For some of these results: Potency and affinity values are given separately. The source made the active and inactive calls. Unless noted, how the calls were made is not given here.
# Tests used:
# [1] = antimalarial activity against Dd2 strain (AID 2302;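 active means growth inhibition above 50% at the single 2 µM test dose, taken to imply half-maximal potency below 2 µM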); conditions: P. falciparum Dd2 in RBCs, LDH growth readout, 72 h; at 2 µM; active compounds read high
# [2] = human hepatoma cell viability loss – ATP luminescence, cytotoxicity control for P. falciparum antimalarial project, primary screen (AID 2303;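 active means inhibition above 50%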); conditions: HepG2 viability, 24-48 h, at 10 µM, active compounds read high
# [3] = biological target: L-lactate dehydrogenase (Plasmodium falciparum (isolate CDC / Honduras)) (UniProt Q27743); assay: PfLDH activity inhibition – cell lysate, 3D7 strain, counter-screen for P. falciparum growth inhibition project (AID 2304); conditions: P. falciparum 3D7 crude extract, LDH APAD/NBT absorbance; at 2 µM; active compounds read high
# [4] = inhibition of 3D7 malaria parasite growth – strain 3D7 (AID 2306); conditions: P. falciparum 3D7 erythrocytic growth, LDH absorbance, 72 h; at 2 µM; active compounds read high
# [5] = biological target: Calcium-dependent protein kinase 1 (Plasmodium falciparum (isolate 3D7)) (UniProt P62344); assay: PfCDPK1 kinase inhibitors, biochemical, TCAMS library (AID 1159585; cut-off not given, nearly all actives have IC50 up to about 0.98 µM;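 further: inhibitors leave more ATP so luminescence rises with inhibition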); conditions: recombinant PfCDPK1, Kinase-Glo ATP depletion luminescence
# [6] = biological target: Plasmodium falciparum protein kinase 6 (PK6, PF3D7_1337100) (UniProt Q8IDW1); assay: PfPK6 kinase inhibitors, biochemical, TCAMS library (AID 1159586); conditions: recombinant PfPK6, Kinase-Glo ATP depletion luminescence
# [7] = biological target: Protein kinase 7 (PK7), Plasmodium falciparum 3D7 (PF3D7_0213400) (UniProt Q7YTF7); assay: inhibition of Plasmodium PK7 catalytic activity – biochemical, TCAMS antimalarial set, Kinase-Glo luminescence (AID 1159587); conditions: recombinant PfPK7, Kinase-Glo ATP depletion luminescence
# [8] = biological target: Calcium-dependent protein kinase 4 (Plasmodium falciparum (isolate 3D7)) (UniProt Q8IBS5); assay: PfCDPK4 kinase inhibitors, biochemical, TCAMS library (AID 1159588; cut-off not given, nearly all actives have IC50 up to about 0.91 µM); conditions: recombinant PfCDPK4, Kinase-Glo ATP depletion luminescence
# Chain of Calcium-dependent protein kinase 4 (Plasmodium falciparum (isolate 3D7)) (Q8IBS5 whole entry, looked up): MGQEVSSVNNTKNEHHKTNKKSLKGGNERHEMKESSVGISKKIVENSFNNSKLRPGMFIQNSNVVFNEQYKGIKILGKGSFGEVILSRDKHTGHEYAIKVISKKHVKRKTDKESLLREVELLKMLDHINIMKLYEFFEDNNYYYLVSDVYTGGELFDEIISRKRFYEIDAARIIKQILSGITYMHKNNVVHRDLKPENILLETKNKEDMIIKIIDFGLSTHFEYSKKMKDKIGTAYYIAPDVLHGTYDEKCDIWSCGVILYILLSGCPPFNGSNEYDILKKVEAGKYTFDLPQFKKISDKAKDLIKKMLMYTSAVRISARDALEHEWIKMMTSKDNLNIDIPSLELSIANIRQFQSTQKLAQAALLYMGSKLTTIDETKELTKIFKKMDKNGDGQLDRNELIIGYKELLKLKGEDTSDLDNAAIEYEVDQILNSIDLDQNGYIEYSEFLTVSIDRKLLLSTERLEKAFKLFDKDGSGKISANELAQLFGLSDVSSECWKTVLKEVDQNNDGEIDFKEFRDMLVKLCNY
# Chain of Protein kinase 7 (PK7), Plasmodium falciparum 3D7 (PF3D7_0213400) (Q7YTF7 1-343): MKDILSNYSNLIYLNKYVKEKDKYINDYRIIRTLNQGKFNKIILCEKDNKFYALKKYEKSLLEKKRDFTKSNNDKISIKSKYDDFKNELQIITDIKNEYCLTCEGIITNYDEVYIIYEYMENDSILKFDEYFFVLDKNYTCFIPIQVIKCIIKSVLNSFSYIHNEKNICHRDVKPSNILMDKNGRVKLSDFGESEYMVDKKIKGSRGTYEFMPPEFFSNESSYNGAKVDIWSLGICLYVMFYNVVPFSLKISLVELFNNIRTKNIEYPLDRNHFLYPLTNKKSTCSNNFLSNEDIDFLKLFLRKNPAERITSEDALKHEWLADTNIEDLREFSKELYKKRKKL
# Chain of Calcium-dependent protein kinase 1 (Plasmodium falciparum (isolate 3D7)) (P62344 whole entry, looked up): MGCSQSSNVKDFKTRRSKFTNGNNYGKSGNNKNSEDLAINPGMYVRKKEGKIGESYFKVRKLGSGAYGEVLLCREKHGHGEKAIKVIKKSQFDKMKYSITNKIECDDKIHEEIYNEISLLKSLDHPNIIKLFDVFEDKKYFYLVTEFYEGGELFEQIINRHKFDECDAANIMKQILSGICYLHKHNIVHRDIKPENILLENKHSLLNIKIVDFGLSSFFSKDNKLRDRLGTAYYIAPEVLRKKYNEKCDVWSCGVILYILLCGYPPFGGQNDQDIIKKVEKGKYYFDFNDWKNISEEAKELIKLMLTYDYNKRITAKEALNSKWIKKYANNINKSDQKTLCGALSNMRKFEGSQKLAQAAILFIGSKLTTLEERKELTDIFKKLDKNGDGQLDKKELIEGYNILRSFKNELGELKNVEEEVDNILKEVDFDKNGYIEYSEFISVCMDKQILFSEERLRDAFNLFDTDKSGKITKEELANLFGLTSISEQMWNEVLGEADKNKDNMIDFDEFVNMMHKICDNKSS
# Chain of L-lactate dehydrogenase (Plasmodium falciparum (isolate CDC / Honduras)) (Q27743 whole entry, looked up): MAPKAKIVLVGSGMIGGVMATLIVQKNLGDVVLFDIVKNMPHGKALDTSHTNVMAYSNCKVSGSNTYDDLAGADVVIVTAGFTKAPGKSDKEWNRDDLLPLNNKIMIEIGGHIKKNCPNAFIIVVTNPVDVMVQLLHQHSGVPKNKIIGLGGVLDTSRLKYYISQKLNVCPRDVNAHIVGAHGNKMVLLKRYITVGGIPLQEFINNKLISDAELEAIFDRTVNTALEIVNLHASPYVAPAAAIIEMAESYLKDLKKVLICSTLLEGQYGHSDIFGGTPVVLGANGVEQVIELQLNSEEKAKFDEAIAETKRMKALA
# Chain of Plasmodium falciparum protein kinase 6 (PK6, PF3D7_1337100) (Q8IDW1 1-305): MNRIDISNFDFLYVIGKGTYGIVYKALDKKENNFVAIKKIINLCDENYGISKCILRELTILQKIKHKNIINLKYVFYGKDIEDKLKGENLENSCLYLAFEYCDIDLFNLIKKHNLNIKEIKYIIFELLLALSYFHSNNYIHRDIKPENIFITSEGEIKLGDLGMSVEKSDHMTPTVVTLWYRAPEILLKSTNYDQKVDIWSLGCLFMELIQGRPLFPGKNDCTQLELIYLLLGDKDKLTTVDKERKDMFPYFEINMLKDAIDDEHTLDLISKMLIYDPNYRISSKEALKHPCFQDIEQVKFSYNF
SMILES,growth inhibition [1],inhibition [2],inhibition [3],growth inhibition [4],outcome [5],outcome [6],outcome [7],outcome [8]
NC1CCN(Cc2ccc(-c3ccc(-c4nc5ccccc5[nH]4)s3)cc2)C1 (stereo not given),99% (active),32%,-6%,101% (active),inactive,inactive,inactive,inactive
CCCC(C)Nc1nc(C)cc(N[C@@H](CC(C)C)C(=O)NCCc2ccccc2)n1 (stereo not given in full),51% (active),9%,-2%,96% (active),inactive,inactive,inactive,inactive
Cc1cc(NN=Cc2ccccc2F)c2ccccc2n1,81% (active),14%,1%,101% (active),inactive,inactive,inactive,inactive
Cc1cccc2[nH]c(-c3ccc(-c4ccc(CN5CCN(c6cnccn6)CC5)cc4)s3)nc12,42%,11%,-6%,94% (active),inactive,inactive,inactive,inactive
COC(=O)c1ccc(N2CCN(CCCCNC(=O)c3ccc(NC(=O)c4ccc(Cl)cc4)cc3)CC2)c(OC)c1,1%,11%,3%,82% (active),inactive,inactive,inactive,inactive
Cc1cccc2[nH]c(-c3cccc(-c4ccc(NC(=O)NCc5cccc(F)c5)cc4)c3)nc12,83% (active),40%,-4%,101% (active),inactive,inactive,inactive,inactive
CCCC1N=C(N)N=C(N)N1c1ccc(OC)cc1 (stereo not given),4%,-2%,-3%,96% (active),inactive,inactive,inactive,inactive
Cc1nn(-c2ccccc2)nc1C(=O)NC1CCN(CCNC(=O)c2ccc(Cl)c(Cl)c2)CC1,5%,15%,0%,89% (active),inactive,inactive,inactive,inactive
O=C(Nc1ccc(C(F)(F)F)cc1)NC1CCN(c2ccnc3ccccc23)C1 (stereo not given),89% (active),13%,0%,102% (active),inactive,inactive,inactive,inactive
CN(C)Cc1cccc(-c2ccc3ccnc(N)c3c2)c1,74% (active),21%,3%,99% (active),inactive,inactive,inactive,inactive
COc1ccc(NC(=O)Nc2ccc(-c3ccc(-c4nc5c(C)cccc5[nH]4)s3)cc2)cc1,96% (active),74% (active),3%,100% (active),inactive,inactive,inactive,inactive
Nc1ncc(-c2ccccc2)cc1-c1nc2cc(Cl)c(F)cc2[nH]1,91% (active),37%,1%,101% (active),inactive,inactive,inactive,inactive
OCCN1CCN(c2nc(Nc3cccc(F)c3)c3cnn(-c4ccccc4)c3n2)CC1,76% (active),89% (active),-2%,100% (active),inactive,inactive,inactive,inactive
Cc1cc(NN=Cc2ccc(F)cc2)c2cc(C(F)(F)F)ccc2n1,99% (active),2%,-2%,101% (active),inactive,inactive,inactive,inactive
COc1cccc(CNC[C@@H](O)[C@H](Cc2ccccc2)NC(=O)c2cc(NC(C)C)cc(N3CCCCS3(=O)=O)c2)c1,97% (active),1%,1%,89% (active),inactive,inactive,inactive,inactive
Cc1cc(Nc2ccccc2)nc(Nc2ccccc2C)n1,27%,8%,5%,85% (active),inactive,inactive,inactive,inactive
CCCCCOc1ccc(C(O)C(CN2CCCCC2)c2ccccc2)cc1 (stereo not given),95% (active),11%,5%,98% (active),inactive,inactive,inactive,inactive
O=C(Nc1ccc(Cl)c(Cl)c1)N1CCc2cc3nccc(N4CCN5CCC[C@H]5C4)c3cc21,75% (active),2%,-7%,100% (active),inactive,inactive,inactive,inactive
Cc1cccc(CN2CCN(c3ncc(C(=O)NC4CC4)cc3Cl)CC2)c1,73% (active),2%,-4%,84% (active),inactive,inactive,inactive,inactive
CCNc1cc(C(=O)N[C@@H](Cc2ccccc2)[C@H](O)CNC(C)(C)c2cccc(OC)c2)cc(N2CCCC2=O)c1,99% (active),-3%,-6%,100% (active),inactive,inactive,inactive,inactive
